The panel holds about 79,000 compounds, 15% with a hit somewhere; the sample as a whole holds those more often. Calls of active or inactive are those of the source. No stated cut-off is given here; in the data, active means growth inhibition above about 70%; inactive means the rest.
Experiments:
[1] = NCI Yeast Anticancer Drug Screen. Data for the rad52 strain (AID 147);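 further: 0% = growth of vehicle-treated control cultures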; conditions: S. cerevisiae rad52 mutant growth inhibition, stronger effect = higher value
Summary of the method: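 Growth of repair-deficient yeast cells was compared between compound-treated and vehicle-treated cultures to give percent inhibition.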

[2] = NCI Yeast Anticancer Drug Screen. Data for the wt1 strain (AID 149);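 further: 0% = growth of vehicle-treated wt1 cultures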; conditions: S. cerevisiae wt1 strain (SPY 50644) growth inhibition, stronger effect = higher value
Summary of the method: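 Vehicle-normalised growth inhibition; strain wt1; compound exposure.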

[3] = NCI Yeast Anticancer Drug Screen. Data for the rad50EPP+ strain (AID 151);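 further: 0% = growth of vehicle-treated control cultures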; conditions: S. cerevisiae rad50 mutant strain, stronger effect = higher value
Summary of the method: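 Measured: growth inhibition of rad50EPP+ yeast. Reference: vehicle-treated controls. Screen uses strains with defined genetic alterations in DNA damage repair or cell cycle control.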

[4] = NCI Yeast Anticancer Drug Screen. Data for the mgt1 strain (AID 153); conditions: S. cerevisiae mgt1 mutant growth inhibition, stronger effect = higher value
Summary of the method: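 Compounds were applied to mgt1 mutant yeast, and growth was then compared against vehicle-treated control cultures to give percent inhibition.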

[5] = NCI Yeast Anticancer Drug Screen. Data for the rad50 strain (AID 155);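 further: 0% = growth of vehicle-only cultures of the same strain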; conditions: S. cerevisiae rad50 strain growth inhibition, stronger effect = higher value
Summary of the method: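 A DNA repair-deficient yeast mutant serves as the test organism; compound-induced growth inhibition is calculated against vehicle-treated cells.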

[6] = NCI Yeast Anticancer Drug Screen. Data for the mec2-1 strain (AID 157); conditions: S. cerevisiae mec2-1 strain, stronger effect = higher value
Summary of the method: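 Compounds were applied to mec2-1 yeast cells. Their growth was then compared with that of vehicle-treated cultures to give growth inhibition.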

[7] = NCI Yeast Anticancer Drug Screen. Data for the rad14 strain (AID 159);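 further: 0% = growth of vehicle-treated control cultures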; conditions: S. cerevisiae rad14 strain growth inhibition, stronger effect = higher value
Summary of the method: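 Vehicle-treated cultures served as the baseline for growth inhibition of a DNA repair-mutant yeast strain exposed to each compound.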

[8] = NCI Yeast Anticancer Drug Screen. Data for the sgs1 mgt1 strain (AID 161);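 further: 0% = growth of cultures given vehicle only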; conditions: S. cerevisiae sgs1 mgt1 strain, stronger effect = higher value
Summary of the method: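 Compounds are added to genetically altered yeast, and growth is compared with cultures given vehicle alone to give percent inhibition.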

[9] = NCI Yeast Anticancer Drug Screen. Data for the CLN2oe strain (AID 163);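 further: 0% = growth of vehicle-only control cultures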; conditions: S. cerevisiae CLN2oe strain, stronger effect = higher value
Summary of the method: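 Cells of an engineered yeast line with disturbed cell-cycle regulation are treated with compound. Inhibition of growth is then calculated relative to the vehicle-treated reference.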

[10] = NCI Yeast Anticancer Drug Screen. Data for the cln2 rad14 strain (AID 165);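 further: 0% = growth equal to vehicle treated cultures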; conditions: S. cerevisiae cln2 rad14 strain, stronger effect = higher value
Summary of the method: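 Strain: cln2 rad14 yeast, altered in cell cycle control and DNA damage repair. Read-out: growth inhibition vs vehicle.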

[11] = NCI Yeast Anticancer Drug Screen. Data for the bub3 strain (AID 167); conditions: S. cerevisiae bub3 mutant strain, stronger effect = higher value
Summary of the method: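 Inhibition values come from growth of compound-treated mutant yeast normalised to vehicle-treated controls.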

[12] = NCI Yeast Anticancer Drug Screen. Data for the wt2 strain (AID 169);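 further: 0% = growth of vehicle-treated yeast cultures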; conditions: S. cerevisiae wt2 strain growth inhibition, stronger effect = higher value
Summary of the method: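 Growth of compound-treated yeast is measured and expressed as inhibition relative to vehicle-only controls.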

[13] = NCI Yeast Anticancer Drug Screen. Data for the mlh1 strain (AID 171);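 further: 0% = growth of vehicle-treated control cultures of the same strain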; conditions: S. cerevisiae mlh1 strain growth inhibition, stronger effect = higher value
Summary of the method: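 Test agents were incubated with yeast bearing a defined DNA damage repair or cell cycle control alteration; values are growth inhibition normalised to vehicle-treated cultures.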

[14] = NCI Yeast Anticancer Drug Screen. Data for the mlh1 rad18 strain (AID 175); conditions: S. cerevisiae mlh1 rad18 strain growth inhibition, stronger effect = higher value
Summary of the method: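 A repair-deficient yeast strain is exposed to test compound, and growth is scored relative to vehicle-treated controls.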

[15] = NCI Yeast Anticancer Drug Screen. Data for the sgs1 strain (AID 173);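 further: 0% = growth of vehicle-only control cultures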; conditions: S. cerevisiae sgs1 mutant, stronger effect = higher value
Summary of the method: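 Strain with an altered DNA repair or cell cycle pathway exposed to compound. Growth then measured. Value = inhibition versus vehicle control.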

[16] = NCI Yeast Anticancer Drug Screen. Data for the rad18 strain (AID 177); conditions: S. cerevisiae rad18 mutant growth inhibition, stronger effect = higher value
Summary of the method: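 DNA-repair-defective yeast; compound treatment; growth inhibition scored against vehicle.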

[17] = at 5.0 µM (retest, dose inferred, filed as 0.5)
[18] = at 50.0 µM (retest, dose inferred, filed as 5.0)

Measured: growth inhibition

O=C(Nc1ccc(Cl)cc1)Nc1nnc2nc(C(C(=O)c3cccc([N+](=O)[O-])c3Cl)c3nc4nnc(NC(=O)Nc5ccc(Cl)cc5)n4[nH]c3=O)c(=O)[nH]n12
inactive: [1]; at 1.2 µM 2% | [1]; at 3.7 µM 2% | [1]; at 11.0 µM 2% | [1]; at 33.0 µM 4% | [1]; at 100.0 µM 52% | [2]; at 1.2 µM 1% | [2]; at 3.7 µM 1% | [2]; at 11.0 µM 3% | [2]; at 33.0 µM -1% | [2]; at 100.0 µM 30% | [3]; at 1.2 µM 4% | [3]; at 3.7 µM 5% | [3]; at 11.0 µM 8% | [3]; at 33.0 µM 23% | [3]; at 100.0 µM 29% | [4]; at 1.2 µM 0% | [4]; at 3.7 µM 1% | [4]; at 11.0 µM 0% | [4]; at 33.0 µM 15% | [4]; at 100.0 µM 47% | [5]; at 1.2 µM 1% | [5]; at 3.7 µM 0% | [5]; [17] -12% | [5]; at 11.0 µM 2% | [5]; at 33.0 µM 2% | [5]; [18] 10% | [5]; at 100.0 µM 31% | [6]; at 1.2 µM -4% | [6]; at 3.7 µM -2% | [6]; [17] -2% | [6]; at 11.0 µM -12% | [6]; at 33.0 µM 0% | [6]; [18] 10% | [6]; at 100.0 µM 68% | [7]; at 1.2 µM 0% | [7]; at 3.7 µM -3% | [7]; at 11.0 µM 0% | [7]; at 33.0 µM 1% | [7]; at 100.0 µM 56% | [8]; [17] 2% | [8]; [18] 28% | [9]; at 1.2 µM -6% | [9]; at 3.7 µM -8% | [9]; at 11.0 µM -5% | [9]; at 33.0 µM -12% | [9]; at 100.0 µM 37% | [10]; [17] -8% | [10]; [18] 14% | [11]; at 1.2 µM -5% | [11]; at 3.7 µM -5% | [11]; [17] -22% | [11]; at 11.0 µM -7% | [11]; at 33.0 µM -8% | [11]; [18] 22% | [11]; at 100.0 µM 64% | [12]; at 1.2 µM -1% | [12]; at 3.7 µM -2% | [12]; at 11.0 µM -2% | [12]; at 33.0 µM -2% | [12]; at 100.0 µM 32% | [13]; at 1.2 µM 1% | [13]; at 3.7 µM -2% | [13]; at 11.0 µM 2% | [13]; at 33.0 µM -1% | [13]; at 100.0 µM 35% | [14]; [17] -20% | [14]; [18] 55%
active: [5]; at 50.0 µM 99.5% | [6]; at 50.0 µM 99.5% | [8]; at 50.0 µM 99% | [10]; at 50.0 µM 99.2% | [11]; at 50.0 µM 99.5% | [14]; at 50.0 µM 99.4%

CCN(CC)CCNc1ccc2ncn3c4cc(OC)c(OC)c(=O)c4c(O)c1c23
inactive: [1]; at 1.2 µM 15% | [1]; at 3.7 µM 14% | [1]; at 11.0 µM 40% | [1]; at 33.0 µM 36% | [1]; at 100.0 µM 59% | [2]; at 1.2 µM -82% | [2]; at 3.7 µM 1% | [2]; at 11.0 µM 2% | [2]; at 33.0 µM 4% | [2]; at 100.0 µM 6% | [3]; at 1.2 µM 1% | [3]; at 3.7 µM 3% | [3]; at 11.0 µM 11% | [3]; at 33.0 µM 20% | [3]; at 100.0 µM 26% | [4]; at 1.2 µM 1% | [4]; at 3.7 µM 2% | [4]; at 11.0 µM 3% | [4]; at 33.0 µM 4% | [4]; at 100.0 µM 7% | [5]; at 1.2 µM 5% | [5]; at 3.7 µM 15% | [5]; [17] 2% | [5]; at 11.0 µM 30% | [5]; at 33.0 µM 46% | [5]; [18] -3% | [5]; at 50.0 µM 65.5% | [5]; at 100.0 µM 66% | [6]; at 1.2 µM -2% | [6]; at 3.7 µM -1% | [6]; [17] -3% | [6]; at 11.0 µM 0% | [6]; at 33.0 µM 8% | [6]; [18] -12% | [6]; at 50.0 µM 23.5% | [6]; at 100.0 µM 11% | [7]; at 1.2 µM -1% | [7]; at 3.7 µM 0% | [7]; at 11.0 µM 5% | [7]; at 33.0 µM 4% | [7]; at 100.0 µM 8% | [8]; [17] 10% | [8]; [18] 17% | [8]; at 50.0 µM 12.8% | [9]; at 1.2 µM -6% | [9]; at 3.7 µM -4% | [9]; at 11.0 µM 0% | [9]; at 33.0 µM -2% | [9]; at 100.0 µM 5% | [10]; [17] -5% | [10]; [18] 48% | [10]; at 50.0 µM 26.4% | [11]; at 1.2 µM -1% | [11]; at 3.7 µM -3% | [11]; [17] 11% | [11]; at 11.0 µM 0% | [11]; at 33.0 µM -2% | [11]; [18] 16% | [11]; at 50.0 µM 11.8% | [11]; at 100.0 µM 4% | [12]; at 1.2 µM -3% | [12]; at 3.7 µM 0% | [12]; at 11.0 µM 1% | [12]; at 33.0 µM 1% | [12]; at 100.0 µM 2% | [13]; at 1.2 µM -1% | [13]; at 3.7 µM 0% | [13]; at 11.0 µM 1% | [13]; at 33.0 µM 3% | [13]; at 100.0 µM 7% | [15]; at 1.2 µM 0% | [15]; at 3.7 µM 5% | [15]; at 11.0 µM 3% | [15]; at 33.0 µM 4% | [15]; at 100.0 µM 5% | [16]; at 1.2 µM -4% | [16]; at 3.7 µM -1% | [16]; at 11.0 µM 5% | [16]; at 33.0 µM -7% | [16]; at 100.0 µM 1%

From PubChem BioAssay (NCI)
